Inconclusive results are not listed. A call without a number means that no potency is given here. A structure can be active in one record and inactive in another. The source made the active and inactive calls. The call rests on the fitted dose curve; in most records, active means well fitted inhibition curve with a large enough effect in the repeat runs; inconclusive means weak or mixed curves, or effect the other way; inactive means no such curve, though single readings can be large or run the other way.
target: Nuclear receptor subfamily 1 group I member 3 (Homo sapiens) (UniProt Q14994); experiment: qHTS assay to identify small molecule antagonists of the constitutive androstane receptor (CAR) signaling pathway (AID 1224838); conditions: HepG2-CYP2B6-hCAR luciferase, CITCO-stimulated, 24 h; series mostly up to 92.4 µM; activity, negative = inhibition: at the top concentration; further: nearly all actives have a fitted effect of over 40% in size
Outline: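 Compounds were titrated across 15 concentrations onto HepG2 cells double-stably expressing hCAR and a CYP2B6-2.2kb reporter, together with 50 nM CITCO (final). After 24 h at 37 C, luciferase activity was measured by luminescence.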
Potency means the concentration at half of the fitted maximal effect.

Nuclear receptor subfamily 1 group I member 3 (Homo sapiens), sequence (Q14994 whole entry, looked up): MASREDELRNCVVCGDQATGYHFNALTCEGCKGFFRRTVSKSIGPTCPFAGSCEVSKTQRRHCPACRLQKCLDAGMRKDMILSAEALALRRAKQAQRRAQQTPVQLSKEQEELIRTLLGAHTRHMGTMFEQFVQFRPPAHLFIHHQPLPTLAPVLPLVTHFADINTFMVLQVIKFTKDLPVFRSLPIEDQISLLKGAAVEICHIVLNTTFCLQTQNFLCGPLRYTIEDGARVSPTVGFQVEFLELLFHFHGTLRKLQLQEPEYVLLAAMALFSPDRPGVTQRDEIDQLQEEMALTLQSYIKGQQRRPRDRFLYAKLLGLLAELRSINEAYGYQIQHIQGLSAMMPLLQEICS

| SMILES | Potency | activity, negative = inhibition |
| --- | --- | --- |
| CON(C)C(=O)Nc1ccc(Cl)c(Cl)c1 | inactive | – |
| OCCN(CCO)CCO | inactive | – |
| CC(C)C1(C)N=C(c2nc3ccccc3cc2C(=O)O)NC1=O (configuration not stated) | inactive | – |
| Clc1cccc(Cl)c1Cl | inactive | – |
| Cc1ccc(N)cc1Cl | inactive | – |
| O=c1[nH]c(=O)[nH]c(=O)[nH]1 | inactive | – |
| O=C(NC(=O)c1c(F)cccc1F)Nc1cc(Cl)c(OC(F)(F)C(F)C(F)(F)F)cc1Cl (configuration not stated) | inactive | – |
| Cc1cc(Cl)ccc1O | inactive | – |
| CN=C=S | inactive | – |
| CC(C)(C)OOC(=O)c1ccccc1 | inactive | – |
| O=NN1CCCC1 | 28.6 µM (active) and inactive | – |
| CC(C)C#N | – | -14.2% (inactive) |
| c1cc2c3c(cccc3c1)CC2 | inactive | – |
| CNC(=O)Oc1ccccc1OC(C)C | inactive | – |
| O=Cc1cccc(Oc2ccccc2)c1 | inactive | – |
| CC(C)(Cl)Cl | inactive | – |

| SMILES | Potency | activity, negative = inhibition |
| --- | --- | --- |
| NCC(O)c1ccc(O)cc1 (configuration not stated) | inactive | – |
| BrCCBr | inactive | – |
| Nc1ccccc1C(=O)O | inactive | – |
| CN(C)CCO | inactive | – |
| CC1C=[C-]C=C1.[C-]#[O+].[C-]#[O+].[C-]#[O+].[Mn] | inactive | – |
| O=[N+]([O-])c1ccc([As](=O)(O)O)cc1 | – | 10.7% (inactive) |
| Clc1ccc(Cl)cc1 | inactive | – |
| CC(C)(C)C(O)(CCc1ccc(Cl)cc1)Cn1cncn1 (configuration not stated) | inactive | – |
| C1CC2OC2CC1C1CO1 (configuration not stated) | inactive | – |
| Nc1ccc(Oc2ccc(N)cc2)cc1 | inactive | – |
| COCCl | inactive | – |
| CC(C)OC(=O)Nc1ccccc1 | inactive | – |
| CN(C)N=O | inactive | – |
| Clc1ccccc1Cl | inactive | – |
| CCc1cccc(C)c1N(C(=O)CCl)C(C)COC (configuration not stated) | inactive | – |
| CCCCOC(=O)c1ccccc1C(=O)OCCCC | inactive | – |
